Assay results published in article PMC11062922 (Nature Chemical Biology, 2023).
Like-named read-outs stand apart in the source and are kept apart here.

Assays:
[1] = test system: FES; parameters: species or system human, MV4-11 + K-562 + COLO205 + SK-N-BE2 + OVCAR-8; details: read-out: apparent Kd, compound concentrations: 100 nM and 1000 nM (sheet 'Samples'), n = 1
[2] = test system: MAP3K4; parameters: species or system human, MV4-11 + K-562 + COLO205 + SK-N-BE2 + OVCAR-8; details: read-out: apparent Kd, n = 1
[3] = test system: NEK1; parameters: species or system human, MV4-11 + K-562 + COLO205 + SK-N-BE2 + OVCAR-8; details: read-out: apparent Kd, n = 1
[4] = test system: PLK1; parameters: species or system human, MV4-11 + K-562 + COLO205 + SK-N-BE2 + OVCAR-8; details: read-out: apparent Kd, compound concentrations: 100 nM and 1000 nM (sheet 'Samples'), n = 1
[5] = test system: WEE1; parameters: species or system human, MV4-11 + K-562 + COLO205 + SK-N-BE2 + OVCAR-8; details: read-out: apparent Kd, n = 1
[6] = test system: ACVR2B; parameters: species or system human, MV4-11 + K-562 + COLO205 + SK-N-BE2 + OVCAR-8; details: read-out: apparent Kd, n = 1
[7] = test system: ABCD3; parameters: species or system human, MV4-11 + K-562 + COLO205 + SK-N-BE2 + OVCAR-8; details: read-out: apparent Kd, compound concentrations: 100 nM and 1000 nM (sheet 'Samples'), n = 1
[8] = test system: ARAF; parameters: species or system human, MV4-11 + K-562 + COLO205 + SK-N-BE2 + OVCAR-8; details: read-out: apparent Kd, compound concentrations: 100 nM and 1000 nM (sheet 'Samples'), n = 1
[9] = test system: MAP3K1; parameters: species or system human, MV4-11 + K-562 + COLO205 + SK-N-BE2 + OVCAR-8; details: read-out: apparent Kd, n = 1
[10] = test system: MAP3K6; parameters: species or system human, MV4-11 + K-562 + COLO205 + SK-N-BE2 + OVCAR-8; details: read-out: apparent Kd, compound concentrations: 100 nM and 1000 nM (sheet 'Samples'), n = 1
[11] = test system: MDN1; parameters: species or system human, MV4-11 + K-562 + COLO205 + SK-N-BE2 + OVCAR-8; details: read-out: apparent Kd, n = 1
[12] = test system: PI4KB; parameters: species or system human, MV4-11 + K-562 + COLO205 + SK-N-BE2 + OVCAR-8; details: read-out: apparent Kd, n = 1
[13] = test system: PIK3CB; parameters: species or system human, MV4-11 + K-562 + COLO205 + SK-N-BE2 + OVCAR-8; details: read-out: apparent Kd, compound concentrations: 100 nM and 1000 nM (sheet 'Samples'), n = 1
[14] = test system: PYGL; parameters: species or system human, MV4-11 + K-562 + COLO205 + SK-N-BE2 + OVCAR-8; details: read-out: apparent Kd, compound concentrations: 100 nM and 1000 nM (sheet 'Samples'), n = 1
[15] = test system: ZAK; parameters: species or system human, MV4-11 + K-562 + COLO205 + SK-N-BE2 + OVCAR-8; details: read-out: apparent Kd, compound concentrations: 100 nM and 1000 nM (sheet 'Samples'), n = 1
[16] = test system: CSNK2A1; details: hek293t cells
[17] = test system: CSNK2A2; details: hek293t cells
[18] = test system: CDK4; parameters: species or system human, MV4-11 + K-562 + COLO205 + SK-N-BE2 + OVCAR-8; details: read-out: apparent Kd, compound concentrations: 100 nM and 1000 nM (sheet 'Samples'), n = 1
[19] = test system: PIM3; parameters: species or system human, MV4-11 + K-562 + COLO205 + SK-N-BE2 + OVCAR-8; details: read-out: apparent Kd, compound concentrations: 100 nM and 1000 nM (sheet 'Samples'), n = 1
[20] = test system: ADRBK1; parameters: species or system human, MV4-11 + K-562 + COLO205 + SK-N-BE2 + OVCAR-8; details: read-out: apparent Kd, n = 1
[21] = compound concentrations:100 nM and 1000 nM (sheet 'Samples')

SMILES: COc1ccc(Nc2ncc(C#N)c(Nc3ccccc3C(N)=O)n2)cc1N1CCN(C)CC1.Cl [GSK1558669A]
- potency estimated from few doses ([1]; CATDS: 8.0815646455300594E-3): 0.387 µM
- potency estimated from few doses ([2]; compound concentrations: 100 nM and 1000 nM (sheet 'Samples'), CATDS: 1.60153050048602E-2): 0.0579 µM
- potency estimated from few doses ([3]; compound concentrations: 100 nM and 1000 nM (sheet 'Samples'), CATDS: 8.9161421311332902E-3): 0.272 µM
- potency estimated from few doses ([4]; CATDS: 1.2041031249847799E-2): 0.113 µM
- potency estimated from few doses ([5]; compound concentrations: 100 nM and 1000 nM (sheet 'Samples'), CATDS: 4.3913811824171201E-2): 0.0104 µM

SMILES: O=C1N=C(NCCc2ccc(Cl)cc2)S/C1=C\c1ccc2ncccc2c1 [RO4498479-000]
- potency estimated from few doses ([1]; CATDS: 7.5853712865523596E-3): 1.21 µM

SMILES: Cc1ccc(Nc2ccnc(Nc3ccc4c(c3)CS(=O)(=O)C4)n2)cc1O.Cl [GW579362A]
- potency estimated from few doses ([6]; compound concentrations: 100 nM and 1000 nM (sheet 'Samples'), CATDS: 0.34366648341671902): 0.0124 µM

SMILES: Cn1ncc2c(N)ncnc21 [SKF-18267]
- potency estimated from few doses ([7]; CATDS: 4.0800331971119997E-3): 1.27 µM
- potency estimated from few doses ([8]; CATDS: 4.8255610001080402E-3): 0.874 µM
- potency estimated from few doses ([1]; CATDS: 5.1575309929755304E-3): 0.766 µM
- potency estimated from few doses ([9]; compound concentrations: 100 nM and 1000 nM (sheet 'Samples'), CATDS: 4.4631882369260602E-3): 1.03 µM
- potency estimated from few doses ([2]; compound concentrations: 100 nM and 1000 nM (sheet 'Samples'), CATDS: 4.0015325722358502E-3): 1.34 µM
- potency estimated from few doses ([10]; CATDS: 4.1891325824414301E-3): 1.19 µM
- potency estimated from few doses ([11]; compound concentrations: 100 nM and 1000 nM (sheet 'Samples'), CATDS: 5.0398543071368297E-3): 0.801 µM
- potency estimated from few doses ([3]; compound concentrations: 100 nM and 1000 nM (sheet 'Samples'), CATDS: 3.5725639465568099E-3): 1.82 µM
- potency estimated from few doses ([12]; compound concentrations: 100 nM and 1000 nM (sheet 'Samples'), CATDS: 8.6005526131726403E-3): 0.328 µM
- potency estimated from few doses ([13]; CATDS: 8.3047003401232992E-3): 0.345 µM
- potency estimated from few doses ([14]; CATDS: 4.6532954394714601E-3): 0.943 µM
- potency estimated from few doses ([5]; compound concentrations: 100 nM and 1000 nM (sheet 'Samples'), CATDS: 4.2054880043609797E-3): 1.18 µM
- potency estimated from few doses ([15]; CATDS: 4.0930423662174304E-3): 1.26 µM

SMILES: CNC(=O)c1ccccc1Nc1nc(Nc2ccc(N3CCOCC3)cc2)ncc1Cl.Cl [GSK1576028A]
- potency estimated from few doses [2, 21]: 1.69 µM
- potency estimated from few doses [5, 21]: 0.0205 µM

SMILES: COc1cc(Nc2ncc3c(C)nc(-c4cc5ccccc5[nH]4)n3n2)cc(OC)c1OC [GW869516X]
- IC50 ([16]; read-out: Average, SD, n = 2): 0.446 µM
- IC50 ([16]; read-out: Rep 1): 0.471 µM
- IC50 ([16]; read-out: Rep 2): 0.421 µM
- IC50 ([17]; read-out: Average, SD, n = 2): 0.319 µM
- IC50 ([17]; read-out: Rep 1): 0.135 µM
- IC50 ([17]; read-out: Rep 2): 0.503 µM

SMILES: Cc1cccc(Nc2nc(N[C@H]3CCNC3)ncc2C(N)=O)c1.Cl [GSK2197149A]
- potency estimated from few doses [12, 21]: 0.892 µM

SMILES: CNCc1ccc(-c2cc(-c3nc(-c4ccc(S(=O)(=O)C(C)C)cc4)cnc3N)on2)cc1 [VE-822]
- potency estimated from few doses [9, 21]: 1.26 µM

SMILES: Cl.Cl.NC(CNC(=O)c1cc(Br)c(-c2ccnc3[nH]ccc23)s1)c1ccccc1.NC(CNC(=O)c1cc(Br)c(-c2ccnc3[nH]ccc23)s1)c1ccccc1 (stereo not drawn) [GSK1322949A]
- potency estimated from few doses ([8]; CATDS: 6.3043035692660204E-2): 0.316 µM
- potency estimated from few doses ([18]; CATDS: 3.2269694765046902E-2): 1.03 µM
- potency estimated from few doses ([11]; compound concentrations: 100 nM and 1000 nM (sheet 'Samples'), CATDS: 2.3593450099353701E-2): 2.3 µM
- potency estimated from few doses ([4]; CATDS: 2.70929722302506E-2): 1.55 µM

SMILES: CCN(CC)Cc1ccc(Nc2nccc(-c3cnn4ncccc34)n2)cc1 [GW780056X]
- potency estimated from few doses ([18]; CATDS: 1.9618421656054302E-2): 1.42 µM

SMILES: CCn1c(-c2cccnc2O)nc2cnccc21 [SB-736715]
- potency estimated from few doses ([13]; CATDS: 1.6268370150171501E-2): 1.1 µM
- potency estimated from few doses ([19]; CATDS: 1.44947330035029E-2): 1.39 µM
- potency estimated from few doses ([14]; CATDS: 1.35129561389799E-2): 1.63 µM

SMILES: O=C(O)C(F)(F)F.O=c1[nH]ccc2nc(N[C@@H]3CCNC3)nc(Nc3ccc4c(c3)S(=O)(=O)CC4)c12 [GSK2181306A]
- potency estimated from few doses ([19]; CATDS: 5.1317659487183503E-2): 0.0364 µM

SMILES: COc1ccc(-c2cc3c(N)ncnc3o2)cc1 [GW642138X]
- potency estimated from few doses ([20]; compound concentrations: 100 nM and 1000 nM (sheet 'Samples'), CATDS: 0.10043155858125399): 1.82 µM

SMILES: COc1cc(Nc2nccc(N3CCC(NC(=O)c4cccc(NC(C)=O)c4)C3)n2)cc(OC)c1OC (stereo not drawn) [GSK1379754A]
- potency estimated from few doses ([19]; CATDS: 9.0008616948043199E-2): 1.47 µM

SMILES: Cc1cc(-c2ccnc(Nc3cccc(C#N)c3)n2)cc(C)c1O [GSK1440913A]
- potency estimated from few doses ([20]; compound concentrations: 100 nM and 1000 nM (sheet 'Samples'), CATDS: 7.8557926604231804E-2): 1.43 µM

SMILES: FC(F)(F)c1ccc(-c2ncn(CCCN3CCOCC3)c2-c2ccncc2)cc1 [SB-217780]
- potency estimated from few doses ([10]; CATDS: 0.20378278704682301): 1.72 µM

SMILES: O=C(O)C(F)(F)F.O=C(O)C(F)(F)F.O=c1[nH]ccc2nc(N[C@@H]3CCCNC3)nc(Nc3ccc(S(=O)(=O)N4CCOCC4)cc3)c12.O=c1[nH]ccc2nc(N[C@@H]3CCCNC3)nc(Nc3ccc(S(=O)(=O)N4CCOCC4)cc3)c12 [GSK2177277A]
- potency estimated from few doses ([18]; CATDS: 6.3800508588872503E-3): 1.6 µM

SMILES: CC(C)Oc1ccc2c(-c3ccnc(Nc4ccc(N5CCN(C)CC5)cc4)n3)cnn2n1 [GW696155X]
- potency estimated from few doses [3, 21]: 1.13 µM

SMILES: CNc1cc(-c2ccc3c(N)n[nH]c3c2)nc(N)n1 [GSK2224810A]
- potency estimated from few doses [6, 21]: 1.19 µM

SMILES: CC(C)N1CC(=O)N(C)c2cnc(Nc3cccc(S(=O)(=O)CCN4CCOCC4)c3)nc21 [BI00009348]
- potency estimated from few doses ([9]; compound concentrations: 100 nM and 1000 nM (sheet 'Samples'), CATDS: 5.2672429134220697E-2): 1.56 µM
- potency estimated from few doses ([10]; CATDS: 7.2828700738199706E-2): 0.698 µM
- potency estimated from few doses ([15]; CATDS: 5.0114665499168799E-2): 1.82 µM

SMILES: Nc1nc(-c2ccc3c(N)n[nH]c3c2)cc(N2CCCC(NC(=O)c3ccccc3)C2)n1 (stereo not drawn) [GSK2286775B]
- potency estimated from few doses [20, 21]: 2.05 µM
- potency estimated from few doses [11, 21]: 1.29 µM

SMILES: CCC(CC)(CC)n1cnc2c(N)ncnc21 [SKF-97620]
- potency estimated from few doses ([12]; compound concentrations: 100 nM and 1000 nM (sheet 'Samples'), CATDS: 7.0031928225578105E-2): 0.17 µM
- potency estimated from few doses ([13]; CATDS: 4.8769305637968503E-2): 0.337 µM
- potency estimated from few doses ([4]; CATDS: 2.3248772158463601E-2): 2.3 µM

SMILES: COc1ccc(-n2cnc3c(N)ncnc32)cc1 [SKF-97236]
- potency estimated from few doses ([7]; CATDS: 0.13687794544238399): 1.49 µM

SMILES: Cl.Cl.Cl.c1ccc(Oc2ccc(Nc3ccnc4cc(-c5ccc(CN6CCNCC6)o5)ccc34)cc2)nc1.c1ccc(Oc2ccc(Nc3ccnc4cc(-c5ccc(CN6CCNCC6)o5)ccc34)cc2)nc1 [GW567142A]
- potency estimated from few doses ([14]; CATDS: 1.6934358184527699E-2): 2.08 µM
- potency estimated from few doses ([15]; CATDS: 2.00291787525065E-2): 1.14 µM
